Laboratory results reported in PubChem BioAssay (NCATS).
Records with an inconclusive call do not appear. Calls of active or inactive are those of the source. Unless noted, the call rests on the fitted dose curve.

Experiments:
[1] = qHTS for Inhibitors of the Functional Ribonucleoprotein Complex (vRNP) of Lassa (LASV) Arenavirus: LASV Primary Screen - GLuc reporter signal (AID 1347082; calls by dose curve; tested in HEK293 reporter line; further: nearly all actives have a fitted effect of over 60% in size)
[2] = qHTS for Inhibitors of the Functional Ribonucleoprotein Complex (vRNP) of Lassa (LASV) Arenavirus: Viability assay - alamar blue signal for LASV Primary Screen (AID 1347083; calls by dose curve; tested in HEK293 reporter line; further: nearly all actives have a fitted effect of over 80% in size)
[3] = qHTS for Inhibitors of the Functional Ribonucleoprotein Complex (vRNP) of Lymphocytic Choriomeningitis Arenaviruses (LCMV): Viability assay - alamar blue signal for LCMV Primary Screen (AID 1347085; calls by dose curve; tested in HEK293 reporter line; further: nearly all actives have a fitted effect of over 80% in size)
[4] = biological target: Nucleoprotein (Lymphocytic choriomeningitis virus (strain Armstrong)) (UniProt P09992); test: qHTS for Inhibitors of the Functional Ribonucleoprotein Complex (vRNP) of Lymphocytic Choriomeningitis Arenaviruses (LCMV): LCMV Primary Screen - GLuc reporter signal (AID 1347086); further: nearly all actives have a fitted effect of over 70% in size

Measured: Potency
Further: series mostly up to about 57 µM.

Nucleoprotein (Lymphocytic choriomeningitis virus (strain Armstrong)), sequence (P09992 whole entry, looked up): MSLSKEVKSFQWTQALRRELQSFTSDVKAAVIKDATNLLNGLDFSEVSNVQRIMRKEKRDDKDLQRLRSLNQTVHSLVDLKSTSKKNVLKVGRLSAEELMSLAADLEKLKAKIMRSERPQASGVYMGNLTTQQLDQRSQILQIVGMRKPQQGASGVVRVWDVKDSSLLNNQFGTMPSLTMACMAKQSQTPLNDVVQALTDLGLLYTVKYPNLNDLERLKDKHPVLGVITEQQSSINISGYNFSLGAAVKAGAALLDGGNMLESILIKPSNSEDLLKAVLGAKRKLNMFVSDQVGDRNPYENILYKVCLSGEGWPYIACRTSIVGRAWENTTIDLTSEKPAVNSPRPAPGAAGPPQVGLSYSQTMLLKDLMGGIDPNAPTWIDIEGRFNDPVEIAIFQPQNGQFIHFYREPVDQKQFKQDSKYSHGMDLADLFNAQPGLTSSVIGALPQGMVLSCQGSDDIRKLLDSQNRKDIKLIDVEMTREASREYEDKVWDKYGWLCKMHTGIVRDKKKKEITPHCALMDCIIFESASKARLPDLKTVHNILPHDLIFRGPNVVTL

CNCCC(Oc1ccc(C(F)(F)F)cc1)c1ccccc1 (stereo not drawn)
inactive: all assays above

Cc1cccc(Nc2ccccc2C(=O)O)c1C
inactive: all assays above

CN1CCC(=C2c3ccccc3C=Cc3ccccc32)CC1
inactive: all assays above

CCN1CCN(C(=O)N[C@@H](C(=O)N[C@@H]2C(=O)N3C(C(=O)O)=C(CSc4nnnn4C)CS[C@H]23)c2ccc(O)cc2)C(=O)C1=O
inactive: all assays above

Cc1nc2n(c(=O)c1CCN1CCC(c3noc4cc(F)ccc34)CC1)CCCC2
inactive: all assays above

Cc1onc(-c2ccccc2Cl)c1C(=O)N[C@@H]1C(=O)N2[C@@H]1SC(C)(C)[C@@H]2C(=O)O
inactive: all assays above

OCCN1CCN(CCCN2c3ccccc3Sc3ccc(C(F)(F)F)cc32)CC1
inactive: all assays above

CCCCN1C[C@H](O)[C@@H](O)[C@H](O)[C@H]1CO
inactive: all assays above

COc1ccc(-c2cc(=S)ss2)cc1
inactive: all assays above

C[C@@H](c1ncncc1F)C(O)(Cn1cncn1)c1ccc(F)cc1F (stereo partly drawn)
inactive: all assays above

Nc1cc(-c2ccncc2)c[nH]c1=O
inactive: all assays above

Nc1cccc2c1CN(C1CCC(=O)NC1=O)C2=O (stereo not drawn)
inactive: all assays above

CC1(C)S[C@@H]2[C@H](NC(=O)[C@H](N)c3ccccc3)C(=O)N2[C@H]1C(=O)O
inactive: all assays above

C[n+]1ccccc1/C=N/O
inactive: all assays above

CCc1ccc(CCOc2ccc(CC3SC(=O)NC3=O)cc2)nc1 (stereo not drawn)
inactive: all assays above

CC1=C(C(=O)O)N2C(=O)[C@@H](NC(=O)[C@H](N)c3ccc(O)cc3)[C@H]2SC1
inactive: all assays above

Cc1cnc(C(=O)NCCc2ccc(S(=O)(=O)NC(=O)NC3CCCCC3)cc2)cn1
inactive: all assays above
